Screening results: PubChem, Center for Chemical Genomics, University of Michigan
Dicer processing: inhibitors of Dicer pre-microRNA processing, primary screen, biochemical, cat-ELCCA, chemiluminescence; Endoribonuclease Dicer (Homo sapiens), Q9UPY3; cat-ELCCA pre-miR-21 Dicer processing; active compounds read high; z-score at 25 µM; 47,000 compounds, 6% hits; AID 1347074, 2019; in the data active = z-score above about 3, passing the limit was not always enough;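 also: higher signal means more uncleaved substrate so more Dicer inhibition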
A number is an active result; - = inactive. The full list was thinned out, with hits kept by preference.

SMILES	Dicer processing
COc1cc2nc(-c3cccc(Br)c3)oc(=O)c2cc1OC	26.6
CC12CC=C3c4ccc(O)cc4CCC3C1CCC2O (stereo not drawn)	-
O=C1NC(=O)C(c2ccccc2)(C2CCC2)N1 (stereo not drawn)	-
O=C(O)C1c2ccccc2Oc2ccccc21	-
COc1ccc(-n2c(-c3ccc(Cl)cc3)csc2=N)cc1OC	-
O=c1[nH]c2sc(-c3ccccc3)cc2c(=O)n1-c1cccc(Cl)c1	4.38
CCOC(=O)c1cc(C)nn1Cc1c(Cl)cccc1Cl	-
CS(=O)(=O)c1ccc2sc(NC(=O)c3cc4ccccc4o3)nc2c1	-
CCn1c2c(c(=O)[nH]c1=O)C(c1ccccc1C)C1=C(N2)c2ccccc2C1=O (stereo not drawn)	-
Cc1[nH]c2ccccc2c1C(=O)CN1CCOCC1	-
CCOC(=O)c1c(NC(=O)CCC(=O)O)sc2c1CCCC2=O	3
COC(=O)c1cn(C(=O)c2ccco2)c2ccccc12	-
CC1=CC(C)C2(CO)COC(c3ccc(O)cc3)C1C2C (stereo not drawn)	3.9
Cc1cc(N2C(=O)C3C4C=CC(C4)C3C2=O)no1 (stereo not drawn)	3.7
CCN1C(=O)C2(/C(=C(/O)c3ccc(C)cc3)C(=O)C(=O)N2CCCN(C)C)c2ccccc21 (stereo not drawn)	-
Cc1c(CC(=S)N2CCOCC2)sc2ccc(Cl)cc12	-
Cn1c2c(c(=O)n(C)c1=O)CN(CCCCCCO)CN2	-
COc1ccc(Cc2nnc3c4cnn(-c5ccccc5)c4ncn23)cc1	-
CC1=C(C(=O)OCC2CCCO2)C(c2cccc(O)c2)C2=C(CC(C)(C)CC2=O)N1 (stereo not drawn)	3.1
CN(NC(=O)c1cccs1)c1cnn(C)c(=O)c1Cl	-
CCC(C)NC(=O)c1c(OC)ccc([N+](=O)[O-])c1OC (stereo not drawn)	-
CSc1sc(C(=O)NC(C)(C)C)c(-c2ccc(Cl)cc2)c1C#N	-
COC(=O)c1c(NC(=O)COc2ccccc2Br)sc2c1CCC2	-
Cc1cc(C)c(Nc2nnns2)c(C)c1	-
N#Cc1c(Cl)cccc1Oc1cccc(S(=O)(=O)NCc2ccc3c(c2)OCO3)c1	-
SMILES	Dicer processing
Cc1cccc(/C=C2\SC(=S)N(/N=C/c3ccc(Cl)cc3Cl)C2=O)c1	-
Nc1cccc(C2=Nc3cccc4cccc(c34)N2)c1	3.18
c1ccc2c(c1)nc1n2CN(CCCN2CCOCC2)CN1	-
CC(C)Sc1sc(C(=O)O)c(-c2ccc(Cl)cc2)c1C#N	4.1
CC(=O)N1c2ccccc2C(C)CC1(C)C (stereo not drawn)	-
COc1ccc(NC(=O)Cc2coc3ccc4ccccc4c23)c(OC)c1	-
CC(C)CSc1sc(C(=O)O)c(-c2ccc(Cl)cc2)c1C#N	-
Cc1n(CC(O)COc2cccc(Cl)c2)c2ccccc2[n+]1C (stereo not drawn)	-
COc1ccc2c(c1)CCc1sc(/N=C/NO)nc1-2	-
CC(=O)c1oc2nc3c(c(-c4ccco4)c2c1N)CCc1ccccc1-3	-
CC(C)(C)c1cc2nc(C(F)(F)F)cc(N3CCN(S(=O)(=O)c4ccc(Cl)cc4)CC3)n2n1	-
CSc1nc(C)nc(Nc2ccc(Cl)cc2Cl)c1C#N	-
O=C1/C(=C\c2ccccc2)N=C(c2ccccc2)N1c1ccccc1	-
CC1(C)CC(=O)C2=C(C1)c1c(ccc3ccccc13)NC2c1ccc(O)cc1 (stereo not drawn)	-
Nc1csc(C(F)(F)F)c1-c1ccccc1	-
Cc1ccc(-n2cc(-c3cccs3)nc2SCc2n[nH]c(=S)n2Cc2ccccc2)cc1	5.8
Cc1nnc(SCC2=NN(c3nc4ccccc4[nH]3)C(=O)C2)s1	3.2
COc1ccc(-c2cc(C(=O)O)c3ccccc3n2)c(OC)c1	4.5
Cc1c(-c2ccccc2)cn2ccn3c(C)ccc3c12	-
Nc1nnc(-c2cc(-c3ccc(Cl)cc3)on2)o1	-
Cc1nnc(Sc2nc([N+](=O)[O-])nn2C)s1	-
N/C(=N/OC(=O)Nc1ccc(Cl)cc1Cl)C1COc2ccccc2O1 (stereo not drawn)	-
CCN(CC)CCNC(=O)c1c(C)[nH]c(/C=C2\C(=O)Nc3ccc(F)cc32)c1C	-
COc1ccc(S(=O)(=O)N2CCN(Cc3cc(OC)ccc3OC)CC2)cc1	-
Cc1ccccc1C1OC2(C(=O)c3ccccc3C2=O)C2C(=O)N(c3ccccc3)C(=O)C12 (stereo not drawn)	-
SMILES	Dicer processing
O=C(O)c1cccnc1SCCS(=O)(=O)c1ccccc1	-
CC1=C(OS(=O)(=O)c2cc(C(F)(F)F)cc(C(F)(F)F)c2)C(=O)CC1	-
CCOC(=O)NNC(=S)Nc1ccc(Cl)c(Cl)c1	-
Cc1nn(C(C)(C)C)c(NC(=O)c2ccc(Cl)cc2Cl)c1Br	3.3
Cc1ccc(-c2c3c(=O)n(C)c(=O)n(C)c3cn2C)cc1	-
O=C1NN=C2C3CC4CC12CC1(C3)C(=O)NN=C41	-
Nc1ccc(O)c2c1C(=O)c1c(N)ccc(O)c1C2=O	3.2
CC(C)(C)Sc1ccccc1/C=N/O	-
O=C1C2C3c4ccccc4C(c4ccccc43)C2C(=O)N1c1ccccc1 (stereo not drawn)	-
CC(C)(C)c1ccc(NC(=O)Oc2ccccc2N2CCOCC2)cc1	-
C/C(O)=C(\C#N)c1nc(C(C)(C)C)cs1	-
CCOC(=O)c1ccc([N+](=O)[O-])c(C)c1	-
Cc1ccc2nc(-c3ccc(NC4=NS(=O)(=O)c5ccccc54)cc3)sc2c1	-
CCCNS(=O)(=O)c1ccc(C)c(-c2nnc3c4ccccc4c(C)nn23)c1	4.3
O=C1CC(c2ccccc2Cl)Nc2ccc3ccccc3c21 (stereo not drawn)	-
S=C(NCC1CCCO1)N/N=C/c1cccnc1 (stereo not drawn)	-
COc1ccc(NS(=O)(=O)c2cccc(S(=O)(=O)c3ccc(Cl)cc3)c2)cc1	3.43
CSC1=NCC(=O)N1CCc1c[nH]c2ccccc12	-
CCOC(=O)CC(=O)CSc1nnc(NC(=O)c2ccc(Cl)cc2)s1	-
CCOC(=O)CSC(=S)NC(C)c1ccccc1 (stereo not drawn)	-
CC1(C)NC(=O)N(Cc2ccccc2)C1=O	-
Cc1ccc(S(=O)(=O)n2nc(C)c(Sc3ccccc3)c2C)cc1	-
CCCCN1C(=O)C2(/C(=C(/O)c3ccc(F)cc3)C(=O)C(=O)N2CCCN(C)C)c2ccccc21 (stereo not drawn)	-
CCOC(=O)c1c(C)n(C)c2ccc(OCC(O)CN3CCN(C)CC3)cc12 (stereo not drawn)	-
CC(=O)[C@@]12OC(C)(c3ccccc3)O[C@@H]1C[C@H]1[C@@H]3CCC4=CC(=O)CC[C@]4(C)[C@H]3CC[C@@]12C (stereo partly drawn)	-
SMILES	Dicer processing
CCCCCOC(=O)Cn1nnc2sc3c(c2c1=O)CCC(C)C3 (stereo not drawn)	3.49
CO/C(N)=N/C(=S)Nc1ccccc1	-
COc1ccc(/C=C2\N=C(c3ccccc3)OC2=O)c(OC)c1	-
N#C/C(=C\Nc1cccc(C(F)(F)F)c1)c1nc2ccccc2[nH]1	-
CCCN1C(=O)C(O)(CC(=O)c2ccco2)c2ccccc21 (stereo not drawn)	-
Cc1cc(C)c(Nc2n[nH]c(=S)s2)c(C)c1	-
S=C(NCCn1ccnc1)Nc1ccc(Cl)cc1	-
O=S1(=O)N=C(Nc2ccc(F)c(Cl)c2)c2ccccc21	-
CCCC1C(=O)CC(c2ccco2)NC1c1ccco1 (stereo not drawn)	-
COc1ccc(CCNC(=S)NC(=O)c2ccccc2)cc1OC	-
O=C(COc1cccc(N2C(=O)C3CC=CCC3C2=O)c1)c1ccc(Br)cc1 (stereo not drawn)	-
Cc1cc(C)c2oc(-c3cccc(N)c3)nc2c1	-
O=C(Nc1cccc(F)c1C(=O)NCCc1ccncc1)c1cccc(C(F)(F)F)c1	-
OC1CCCCC1N1CCC(c2ccccc2)C1 (stereo not drawn)	-
